Screens deposited in PubChem by National Center for Advancing Translational Sciences (NCATS).
This is a sample that favours compounds with a hit; in the whole collection about 10% have one here.
GLA inh pH 4.5 – alpha-galactosidase A (human) inhibition, pH 4.5. 230,000 tested, under 10 active. P06280. activity change, negative = inhibition, % at 105 µM. purified enzyme, 4-MU-alpha-Gal fluorescence, pH 4.5;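 further: 0% = full activity with enzyme and -100% = basal without enzyme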
ALDH1A1 block – ALDH1A1 (human) enzyme inhibition; P00352; Purified ALDH1A1, NADH fluorescence, propionaldehyde substrate; Potency, µM (doses to about 75.3 µM), for inactives: top-dose activity, negative = inhibition, hits mostly inhibitors; 7.3% of 220,000 active; AID 1030; active means well fitted inhibition curve with a large enough effect, not every such curve was filed as active; inconclusive means small, poorly fitted or top-dose-only effect, or another doubt; inactive means no such curve, though single readings can be large or run the other way;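 further: potency means the concentration at half of the fitted maximal effect; plate controls were no enzyme wells and a reference inhibitor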
GLA spleen mod – alpha-galactosidase A (human) modulation; P06280; human spleen homogenate, 4MU-alpha-Gal fluorescence, 40 min; Potency, µM (series often up to 80 µM), inactives show at the highest dose activity change, negative = inhibition, hits mostly inhibitors; 0.008% of 240,000 active; AID 2107;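 further: potency means the concentration at half of the fitted maximal effect; 0% = enzyme with vehicle and -100% = no enzyme basal signal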
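Fluorogenic readout (Ex 365/Em 440 nm) of 4-methylumbelliferone released from 1 mM 4-MU-alpha-galactoside by spleen homogenate, 40 min at 37C, pH 5.0. Data normalized to no-enzyme and enzyme controls; Hill-equation AC50 from compound titrations.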
PNC assembly inh – perinucleolar compartment assembly inhibition. PC3M PTB-GFP, PNC prevalence imaging, 16 h; active compounds read low. activity change (PNC), negative = inhibition, % at 10 µM. 3.1% of 140,000 active;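 active means readout at or below -70, meaning at least 70% loss of cells showing the perinucleolar compartment, a nuclear body marking cancer cells; inconclusive means readout between -30 and a set limit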;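 further: plate controls were DMSO wells for no effect and camptothecin positive control wells for full effect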
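PC3M cells stably expressing PTB-GFP, 750–1000 cells/well, treated 16 h at 37 °C with compound (23 nl of library stock), in duplicate. After paraformaldehyde fixation and Hoechst stain, imaged at 20x; PNC prevalence scored by image analysis.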
HPGD inh – HPGD (human) dehydrogenase inhibition; P15428; purified HPGD, NADH fluorescence kinetic, PGE2 substrate; Potency, µM, for the others: top-dose activity change, negative = inhibition, hits mostly inhibitors; 4.3% of 150,000 active; AID 894; active means well fitted inhibition curve with a large enough effect, not every such curve was filed as active; inconclusive means small, poorly fitted or top-dose-only effect, or another doubt; inactive means no such curve, though single readings can be large or run the other way; further: potency means the concentration at half of the fitted maximal effect
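NADH formation kinetics: reaction with 30 uM PGE2 and 1 mM NAD+ (final), 20 nM enzyme, Tris-HCl pH 8 with Tween 20, after 15 min compound preincubation at room temperature. Fluorescence change, last versus first of five reads.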
ALOX12 inhib – inhibitors of human 12-lipoxygenase (ALOX12). purified 12-hLO, xylenol orange hydroperoxide absorbance. Potency, µM (top dose mostly 57.1 µM), for inactives: at the top dose activity change, negative = inhibition, hits mostly inhibitors. 0.12% of 150,000 active; further: potency means the concentration at half of the fitted maximal effect; nearly all actives have a fitted effect of over 55% in size
Target sequence (P18054 whole entry, looked up): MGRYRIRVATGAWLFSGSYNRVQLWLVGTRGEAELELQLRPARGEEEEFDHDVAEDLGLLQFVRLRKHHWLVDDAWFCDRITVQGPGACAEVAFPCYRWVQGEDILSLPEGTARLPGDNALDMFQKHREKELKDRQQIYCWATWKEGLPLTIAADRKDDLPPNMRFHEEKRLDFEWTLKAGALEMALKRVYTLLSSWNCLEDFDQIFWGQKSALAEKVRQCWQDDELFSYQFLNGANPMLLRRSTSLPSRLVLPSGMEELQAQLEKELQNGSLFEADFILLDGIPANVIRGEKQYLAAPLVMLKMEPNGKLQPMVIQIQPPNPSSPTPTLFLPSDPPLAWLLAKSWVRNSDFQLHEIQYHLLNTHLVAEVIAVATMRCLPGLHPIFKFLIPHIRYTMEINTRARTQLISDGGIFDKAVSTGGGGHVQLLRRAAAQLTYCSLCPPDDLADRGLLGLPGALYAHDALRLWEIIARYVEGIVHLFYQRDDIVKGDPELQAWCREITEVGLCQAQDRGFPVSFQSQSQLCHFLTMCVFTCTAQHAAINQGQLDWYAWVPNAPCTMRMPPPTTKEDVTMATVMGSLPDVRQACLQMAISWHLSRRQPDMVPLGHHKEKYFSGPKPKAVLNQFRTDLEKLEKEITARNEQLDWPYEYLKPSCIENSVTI
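Xylenol orange chromogenic assay: hydroperoxide from 12hLO oxidises Fe(II), giving red-shifted Fe(III)-XO absorbance. Conditions: 150 nM enzyme, 40 uM arachidonic acid, 25 mM Hepes pH 7.0, 0.01% Triton X-100, 30 min, room temperature.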
Starred values were filed as active, the others as inactive; ? = inconclusive; nt = no result given; [ ] = another dose, or the depositor's remark. Unless noted, the call rests on the fitted dose curve; in most records, active means well fitted curve in the direction sought with a large enough effect; inconclusive means small, poorly fitted or top-dose-only effect, or another doubt; inactive means no such curve, though single readings can be large; an effect the other way counts as inactive or inconclusive. Unless noted, on the % scale 0 is the no-effect control and ±100 the full control effect.

SMILES | GLA inh pH 4.5 | ALDH1A1 block | GLA spleen mod | PNC assembly inh | HPGD inh | ALOX12 inhib
CC(=O)N1CCC(=NNS(=O)(=O)c2ccc(C)c([N+](=O)[O-])c2)CC1 | -3 | 10µM* | -5% | -20 | -1% | 0%
O=C(NC1(C(F)(F)F)N=C(c2ccccc2)NC1=O)c1ccccc1 (stereo not drawn) | 6 | 5% | 2% | 60 | -2% | 0%
Cc1ccc(NC(=O)C2CCN(S(=O)(=O)c3c(C)noc3/C=C/c3ccco3)CC2)nc1 | -9 | ? | 4% | ? | -22% | -3%
CN(C)CCCNC(=O)c1ccc(Cl)c(S(=O)(=O)N(C)c2ccccc2)c1 | 3 | -3% | 4% | -108* | -15% | 10%
COc1cccc(-c2ccc(=O)n(CC(=O)Nc3ccc(C(=O)N4CCCC4)cc3)n2)c1 | 4 | ? | -2% | 32 | 13µM* | -5%
O=C(NCc1cccs1)c1ccncc1 | 4 | -1% | -1% | 14 | 1% | -2%
Brc1cc2c(cc1/C=N/Nc1nc(N3CCOCC3)nc(N3CCOCC3)n1)OCO2 | -22 | 20µM* | 5% | -26 | -15% | -6%
COc1ccc(NC(=O)c2cccnc2Sc2ccccc2)c(OC)c1 | 1 | -10% | -9% | 54 | 1% | -2%
CCOc1cc(/C=C2\C(=O)N(c3ccc(C(N)=O)cc3)N=C2C)ccc1OC(=O)c1cccs1 | -6 | 0.71µM* | 1% | 12 | 7.1µM* | -18%
O=C(NC(=S)Nc1cc([N+](=O)[O-])ccc1O)c1cccnc1 | -5 | 10µM* | -2% | nt | nt | nt
Cc1ccc(C)c(N(CC(=O)NC2CCCC2)C(=O)c2cc3cc4cccc(C)c4nc3s2)c1 | 4 | 7% | 7% | 47 | -28% | -6%
COCCn1c(C)cc(/C=C2/NC(=O)N(c3ccc(Cl)cc3)C2=O)c1C | 3 | -7% | -6% | -114* | -21% | -1%
Cc1ccccc1/C=C1\SC(=S)N(/N=C/c2cc([N+](=O)[O-])ccc2O)C1=O | -6 | 0.4µM* | -3% | nt | nt | nt
Cc1cc(C)n(C(=O)c2ccc(C)o2)n1 | -2 | ? | -5% | 20 | -2% | -1%
Cc1ccc(-n2c(SCC(=O)NCC3CCCO3)nc3c(c2=O)SCC3)cc1 (stereo not drawn) | -5 | 25µM* | 2% | -7 | -27% | 4%
COc1cc(C(=O)Nc2ccc(S(=O)(=O)N3CCCCC3C)cc2)cc(OC)c1OC (stereo not drawn) | -7 | ? | -1% | ? | -14% | -6%
Cc1cccc(N=N/C(=C\O)C(=O)c2ccc(Br)cc2)c1 | -12 | ? | 2% | nt | nt | nt
Cn1c2c(c(=O)c3ccccc31)CCC(C)(C)O2 | -1 | 5% | 2% | ? | 28µM* | 2%
C#CCOCCOCCOCCNc1nc(N2CCN(C(=O)[C@H](CCC(=O)O)n3cc(C(N)CO)nn3)CC2)nc(N2CCN(C(=O)[C@H](CCC(=O)O)n3cc(C(N)CC(C)C)nn3)CC2)n1 (stereo partly drawn) | 2 | nt | 1% | nt | nt | nt
CSc1ccccc1NC(=O)COC(=O)c1c[nH]c(=O)[nH]c1=O | 1 | nt | 4% | nt | nt | nt
Cc1ccc(/C=C/C(=O)Nc2ncc(C)s2)o1 | -5 | ? | -7% | 29 | -10% | -9%
Cc1ccc(N/N=C(\Cc2nc3ccccc3[nH]2)c2ccccc2)cc1 | 0 | 10µM* | 10% | 0 | ? | -1%
CC(=O)Nc1ccc(N2C(C(C)=O)=NN(c3ccc(Cl)cc3)C2c2sccc2C)cc1 (stereo not drawn) | -25 | -99% | -6% | ? | -18% | -23%
Cc1cccc(NC(=O)C(c2ccccc2Cl)N2CCOCC2)c1 (stereo not drawn) | -4 | 25µM* | 4% | nt | nt | nt
Cc1ccc(C)c(S(=O)(=O)N/N=C/c2ccc(N3CCOCC3)cc2)c1 | 1 | nt | 12% | nt | nt | nt
SMILES | GLA inh pH 4.5 | ALDH1A1 block | GLA spleen mod | PNC assembly inh | HPGD inh | ALOX12 inhib
CS(=O)(=O)c1ccc(C(=O)NC2CCCc3ccccc32)cc1 (stereo not drawn) | 5 | -6% | 5% | nt | nt | nt
Cc1ccc(-c2cc(C(=O)N/N=C/c3ccco3)[nH]n2)cc1 | -1 | -2% | -6% | 0 | -9% | -23%
CC[C@H](C)[C@H](N)C(=O)N[C@@H](CC(N)=O)C(=O)N1CCC[C@H]1C(=O)N[C@H](C(=O)N[C@@H](Cc1ccc(O)cc1)C(=O)N[C@@H](CCCN=C(N)N)C(=O)N[C@@H](CC(C)C)C(=O)N[C@@H](CCCN=C(N)N)C(=O)N[C@@H](Cc1ccc(O)cc1)C(N)=O)[C@@H](C)CC | nt | nt | 4% | nt | nt | nt
N#Cc1c(N)nc(Sc2ccc(Cl)cc2)c(C#N)c1-c1ccccc1Cl | -4 | nt | 2% | nt | nt | nt
COc1ccccc1CN(C)C(C)C(=O)Nc1cccc(C(C)=O)c1 (stereo not drawn) | -7 | -9% | 2% | nt | nt | nt
CCN(C(=O)CN(C)Cc1cccc(Cl)c1Cl)c1c(N)n(Cc2ccccc2)c(=O)[nH]c1=O | 10 | 8% | -8% | -98* | -15% | -2%
Cc1ccc(NC(=O)CN(C)C(=O)Cn2cc(C(F)(F)F)ccc2=O)cc1 | -7 | 11% | -3% | -80* | nt | -3%
C=CCn1c(CNC(=O)c2ccco2)nnc1SCC(=O)N1c2ccccc2Sc2ccccc21 | 1 | 0.56µM* | -3% | -20 | -10% | 4%
O=C1OC(c2ccc(F)cc2)=C/C1=C\c1ccc([N+](=O)[O-])o1 | -1 | 20µM* | -6% | nt | nt | nt
COc1ccc(-c2csc(NC(=O)C3CCCO3)n2)cc1 (stereo not drawn) | -12 | 22µM* | -5% | -29 | ? | -5%
COC(=O)/C(C#N)=C(/Nc1ccc(F)c(Cl)c1)C(F)(F)F | 1 | nt | 5% | nt | nt | nt
CCOc1ccccc1-c1ccc(C(=O)O)s1 | -7 | ? | -15%[119 µM] | nt | ? | 1%[0.00818 µM]
CN(C)c1ccc(C(CNC(=O)c2ccccc2Br)c2c[nH]c3ccccc23)cc1 (stereo not drawn) | 5 | 7.9µM* | -7% | -20 | -6% | -4%
C=C1CCC2C(C)(CO)C(O)CCC2(C)C1C/C=C1\C(=O)OCC1O (stereo not drawn) | 3 | 8% | 10% | nt | -5% | 0%
CCc1ccc(-c2cc(C(=O)N/N=C/c3c[nH]c4ccccc34)[nH]n2)cc1 | -10 | -19% | 2% | nt | nt | nt
CCn1cc(Br)c(C(=O)Nc2ccc(F)c(Cl)c2)n1 | 8 | -11% | -5% | ? | -16% | -7%
O=C(CCC(=O)OCC(=O)c1ccc([N+](=O)[O-])cc1)NC1CCCCC1 | -2 | 2.8µM* | 4% | 29 | -20% | 2%
C=CCn1c(O)c(N=Nc2ccccc2C)c2ccccc21 | -4 | 2.8µM* | 2% | nt | nt | nt
CC(C)(C)c1ccc(-c2nnc3sc(-c4ccccn4)nn23)cc1 | -2 | ? | 3% | 28 | 28µM* | 7%
CCOC(=O)c1ccc(NC=C2C(=O)OC3(CCCCC3)OC2=O)cc1 | -18 | ? | 9% | 15 | -14% | -1%
Cc1ccc(C(=O)Nc2ccccc2C(N)=O)o1 | 12 | 3% | -6% | 44 | -4% | -7%
Cc1ccc(C(C#N)c2ccc(Cl)nn2)cc1 (stereo not drawn) | 0 | 8.9µM* | 5% | nt | nt | nt
COc1ccc(C2OC(=O)Cc3cc(OC)c(OC)cc32)cc1 (stereo not drawn) | nt | 7% | 7% | nt | nt | nt
